Among the data in PubChem BioAssay (NCI) are growth values, retold here.

The panel holds about 83,000 compounds, 20% with a hit somewhere; the sample as a whole holds those more often.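 Assay: single dose, 48 h. Readout: percent growth (0 = no net growth; negative = cell death). Active: <10.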 Values without a mark were called inactive. Calls of active or inactive are those of the source.

Among the test systems are NCI-H23 lung; NCI-H226 lung; NCI-H322M lung; HOP-62 NSCLC; NCI-H460 lung; HOP-92 NSCLC; NCI-H522 lung; A549/ATCC NSCLC; 786-0 renal; COLO 205 colon.
What all share (experiment): NCI-60 one-dose screen, 48 h (100 = growth as untreated, 0 = no growth, -100 = all killed)
What all share (settings): 10 µM unless noted

For `Nc1nc(N)c2c(n1)NC(c1ccccc1)C1CCc3ccccc3C1=N2` (stereo not given), the growth in the test on NCI-H23 lung was 39.3%; in the test with NCI-H226 lung, 53.3%; with NCI-H322M lung it was 64.4%; in the test on HOP-62 NSCLC, 70.2%; with NCI-H460 lung it was 18.5%; with HOP-92 NSCLC, 72.2%. The growth in the test with NCI-H522 lung is 89.9%; in the test with A549/ATCC NSCLC, 63.4%; with 786-0 renal it was 55.1%; with COLO 205 colon, 27.6%.

As for `COc1ccc2c(c1)O/C(=C\c1cccc(OCC(=O)Nc3nc(C)c(C)s3)c1)C2=O`, the growth in the test on NCI-H23 lung was 19.4%; with NCI-H226 lung, 92.2%; in the test with NCI-H322M lung, 103%; in the test with HOP-62 NSCLC, 101%; in the test on NCI-H460 lung it was 88.8%; with HOP-92 NSCLC it was -75.4% (active). The growth in the test on NCI-H522 lung was -73.8% (active); in the test on A549/ATCC NSCLC, 12.4%; in the test on 786-0 renal, 17.7%; in the test with COLO 205 colon, 91.6%.

For the compound `O=C(Nc1ccccc1-c1nc2ccccc2c(=O)[nH]1)c1cc2ccccc2[nH]1`, the growth in the test on NCI-H23 lung was 82.4%; with NCI-H226 lung, 72.2%; with NCI-H322M lung, 84.2%; in the test on HOP-62 NSCLC, 71.6%; with NCI-H460 lung, 93.2%; in the test on HOP-92 NSCLC it was 68.7%. Also, the growth was 78.8% in the test with NCI-H522 lung, 87.6% in the test on A549/ATCC NSCLC, 98.1% in the test on 786-0 renal and 103% in the test on COLO 205 colon.

As to `COc1ccc2c(c1)C(=O)/C(=C/c1cccc(OCC(=O)Nc3nc(C)c(C)s3)c1)O2`, the growth is -38.6% (active) in the test on NCI-H23 lung; 71.8% with NCI-H226 lung; 122% with NCI-H322M lung; 94.8% in the test on HOP-62 NSCLC; 158% in the test on NCI-H460 lung; -74.8% (active) in the test on HOP-92 NSCLC. The growth with NCI-H522 lung is -72.4% (active); in the test with A549/ATCC NSCLC it was 46.8%; in the test on 786-0 renal, -17.2% (active); in the test on COLO 205 colon, -59.1% (active).

Take `Cc1cc(Cl)nc(NCc2cc(Nc3ccnc4cc(Cl)ccc34)ccc2F)n1`: the growth was 41.5% in the test on NCI-H23 lung; 64.2% in the test with NCI-H226 lung; 79.6% with NCI-H322M lung; 76.7% in the test on HOP-62 NSCLC; 34.8% in the test on NCI-H460 lung; 40.4% with HOP-92 NSCLC. Also, the growth with NCI-H522 lung is 45.1%; in the test with A549/ATCC NSCLC it was 58.5%; in the test on 786-0 renal, 76%; with COLO 205 colon, 75.8%.

Take `Cc1ccc2nc(C)c(-c3nnc(SCc4ccc(C#N)cc4)o3)n2c1`: the growth is 85.3% with NCI-H23 lung; 93.5% in the test with NCI-H226 lung; 90.7% in the test with NCI-H322M lung; 97.6% with HOP-62 NSCLC; 102% with NCI-H460 lung; 104% in the test on HOP-92 NSCLC. In addition, the growth was 97% with NCI-H522 lung, 104% in the test on A549/ATCC NSCLC, 72.2% in the test on 786-0 renal and 116% in the test with COLO 205 colon.

For `N#C/C(=C\c1ccc2c(c1)OCO2)n1nnc2cc(F)c(F)cc21`, the growth was 67.5% in the test on NCI-H23 lung; 69.5% in the test on NCI-H226 lung; 86.2% with NCI-H322M lung; 69.4% with HOP-62 NSCLC; 77.5% in the test with NCI-H460 lung; 46.5% in the test with HOP-92 NSCLC. The growth in the test with NCI-H522 lung is 18.3%; in the test with A549/ATCC NSCLC it was 79%; in the test on 786-0 renal, 89.2%; with COLO 205 colon, 87.4%.

Turning to `CC(=O)O[C@]1(C(C)=O)CCC2C3C[C@H](C)C4=CC(=O)CC[C@]4(C)C3CC[C@@]21C` (stereo not given in full), the growth was 96.2% in the test with NCI-H23 lung; 73.6% in the test on NCI-H226 lung; 95.7% with NCI-H322M lung; 94.6% in the test with HOP-62 NSCLC; 103% in the test on NCI-H460 lung; 89.9% with HOP-92 NSCLC. The growth was 74.8% in the test with NCI-H522 lung, 73.3% in the test on A549/ATCC NSCLC, 97.4% in the test with 786-0 renal and 104% in the test on COLO 205 colon.

As to `COC1=CC(=O)C[C@@H](C)[C@]12Oc1c(Cl)c(OC)cc(OC)c1C2=O`, the growth was 93.5% in the test with NCI-H23 lung; 99.9% in the test on NCI-H226 lung; 105% with NCI-H322M lung; 88.3% with HOP-62 NSCLC; 110% in the test on NCI-H460 lung; 89.4% in the test with HOP-92 NSCLC. Besides, the growth in the test with NCI-H522 lung was 80.5%; in the test on A549/ATCC NSCLC, 97.5%; with 786-0 renal, 99.2%; in the test on COLO 205 colon, 106%.

For `COC(=O)c1c2c(c(C)[n+]([O-])c1C)C(=O)C(NCc1ccc(F)c(Cl)c1)=CC2=O`, the growth with NCI-H23 lung was 16.3%; in the test on NCI-H226 lung it was 84.3%; in the test on NCI-H322M lung, 3.24% (active); with HOP-62 NSCLC it was 28.3%; in the test with NCI-H460 lung, 7.33% (active); in the test on HOP-92 NSCLC, 19%. Also, the growth was -26.6% (active) with NCI-H522 lung, 1.3% (active) with A549/ATCC NSCLC, -93.5% (active) in the test on 786-0 renal and -75.5% (active) in the test on COLO 205 colon.

For the compound `COCN1CCC2N(COC)CCC3N(COC)CCC1N23` (stereo not given), the growth in the test with NCI-H23 lung is 105%; in the test with NCI-H226 lung, 111%; in the test with NCI-H322M lung, 124%; in the test on HOP-62 NSCLC it was 107%; in the test with NCI-H460 lung, 109%; in the test with HOP-92 NSCLC it was 96.3%. Moreover, the growth with NCI-H522 lung was 107%; in the test with A549/ATCC NSCLC it was 97.1%; with 786-0 renal, 109%; in the test with COLO 205 colon it was 94.7%.

For `COc1ccc(/C=C/c2c(C(=O)/C=C/c3cccs3)c(C)nc3ccccc23)cc1`, the growth was 67.3% in the test on NCI-H23 lung; 76% in the test with NCI-H226 lung; 89.7% in the test with NCI-H322M lung; 93.2% with HOP-62 NSCLC; 83.6% in the test with NCI-H460 lung; 42.7% with HOP-92 NSCLC. Besides, the growth is 62.6% in the test on NCI-H522 lung, 92.5% in the test on A549/ATCC NSCLC, 90.6% with 786-0 renal and 78.4% in the test with COLO 205 colon.

Take `Oc1ccc(CN2CCC(N3CCOCC3)CC2)c2cccnc12`: the growth in the test on NCI-H23 lung was 15.2%; in the test with NCI-H226 lung, 64.6%; in the test on NCI-H322M lung, 57%; with HOP-62 NSCLC, 17.2%; with NCI-H460 lung it was 10.8%; in the test with HOP-92 NSCLC, -16% (active). The growth in the test on NCI-H522 lung is -14.9% (active); in the test with A549/ATCC NSCLC, 14.1%; with 786-0 renal it was 35.1%; with COLO 205 colon, 104%.
